# Measured values as given in PMC7862700, “An all-to-all approach to the identification of sequence-specific readers for epigenetic DNA modifications on cytosine”.
# Columns and labels:
# Experiment in all cases: DAPPL (digital affinity profiling via proximity ligation, sequencing); 10 mM Tris-HCl pH 7.5, 50 mM NaCl, 1 mM DTT, 4% glycerol, room temperature, 30 min; GST-TFs on glutathione beads, 16-mer random dsDNA library, 0.1% formaldehyde crosslink after washing; high values mean tight binding
# FEV = target: T1, FEV (Homo sapiens, UniProt Q99581 1-238); settings: protein: recombinant; tags: N-terminal GST; dsDNA, one strand shown
# T1 sequence: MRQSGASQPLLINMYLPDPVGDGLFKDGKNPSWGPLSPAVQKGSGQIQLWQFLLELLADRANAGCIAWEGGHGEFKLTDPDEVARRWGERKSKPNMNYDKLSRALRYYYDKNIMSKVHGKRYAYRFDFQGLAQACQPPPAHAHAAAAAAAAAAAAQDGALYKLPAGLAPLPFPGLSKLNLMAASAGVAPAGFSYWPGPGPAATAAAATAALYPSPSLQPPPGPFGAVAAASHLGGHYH
# How it was run: (§1)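 Beads coated with glutathione captured GST-fused human transcription factors that had been expressed in yeast, and the factors were then given DNA barcodes and pooled with a tag-only sample. The pools were incubated with 200 nmole of a random double-stranded 16-mer DNA library in Tris/NaCl/DTT/glycerol buffer for 30 min at room temperature, washed, crosslinked with 0.1% formaldehyde and proximity-ligated with BsaI/T4 ligase at 37 °C for 1 h. PCR amplification and Illumina NextSeq500 sequencing came last. Binding signal is each hexamer's read frequency for a factor divided by its frequency for the tag-only sample.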
# ETV5 = ETV5 (Homo sapiens, UniProt P41161 1-510); settings: protein: recombinant; tags: N-terminal GST; dsDNA, one strand shown
# How it was run: as §1
# HSF1 = HSF1 (Homo sapiens, UniProt Q00613 1-529); settings: protein: recombinant; tags: N-terminal GST; chain copies: 3; dsDNA, one strand shown
# How it was run: as §1
# SPIC = target: T2, SPIC (Homo sapiens, UniProt Q8N5J4 1-248); settings: protein: recombinant; tags: N-terminal GST; dsDNA, one strand shown
# T2 sequence: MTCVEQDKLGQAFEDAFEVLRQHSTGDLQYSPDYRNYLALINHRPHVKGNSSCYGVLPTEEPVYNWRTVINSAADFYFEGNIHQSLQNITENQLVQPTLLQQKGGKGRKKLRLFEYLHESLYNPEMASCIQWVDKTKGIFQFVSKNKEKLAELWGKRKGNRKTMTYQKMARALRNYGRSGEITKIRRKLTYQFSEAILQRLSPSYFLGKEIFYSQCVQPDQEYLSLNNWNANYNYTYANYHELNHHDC
# How it was run: as §1
# ELF4 = ELF4 (Homo sapiens, UniProt Q99607 1-663); settings: protein: recombinant; tags: N-terminal GST; dsDNA, one strand shown
# How it was run: as §1
# ELK4 = target: T3, ELK4 (Homo sapiens, UniProt P28324-2 1-405); settings: protein: recombinant; tags: N-terminal GST; dsDNA, one strand shown
# T3 sequence: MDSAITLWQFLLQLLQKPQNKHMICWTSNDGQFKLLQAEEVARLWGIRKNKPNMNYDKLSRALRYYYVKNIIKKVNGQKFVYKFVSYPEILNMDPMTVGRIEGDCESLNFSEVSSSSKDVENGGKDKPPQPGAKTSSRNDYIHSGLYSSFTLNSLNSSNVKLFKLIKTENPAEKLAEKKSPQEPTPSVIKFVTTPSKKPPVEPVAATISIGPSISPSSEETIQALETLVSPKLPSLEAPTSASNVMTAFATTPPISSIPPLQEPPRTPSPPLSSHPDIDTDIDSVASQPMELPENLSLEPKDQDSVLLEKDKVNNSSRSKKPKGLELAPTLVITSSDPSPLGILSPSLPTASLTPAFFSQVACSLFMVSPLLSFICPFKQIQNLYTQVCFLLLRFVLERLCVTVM
# How it was run: as §1
# ETV2 = target: T4, ETV2 (Homo sapiens, UniProt O00321 1-342); settings: protein: recombinant; tags: N-terminal GST; dsDNA, one strand shown
# T4 sequence: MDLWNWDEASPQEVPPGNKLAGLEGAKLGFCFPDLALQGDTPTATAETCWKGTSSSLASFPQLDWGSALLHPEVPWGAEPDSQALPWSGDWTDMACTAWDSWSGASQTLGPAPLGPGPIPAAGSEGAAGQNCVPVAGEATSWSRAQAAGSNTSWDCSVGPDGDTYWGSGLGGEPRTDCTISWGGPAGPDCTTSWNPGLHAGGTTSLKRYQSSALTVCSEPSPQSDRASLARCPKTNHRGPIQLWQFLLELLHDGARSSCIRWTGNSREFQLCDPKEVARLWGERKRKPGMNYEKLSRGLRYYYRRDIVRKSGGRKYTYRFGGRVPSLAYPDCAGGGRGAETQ
# How it was run: as §1
# ELF3 = target: T5, ELF3 (Homo sapiens, UniProt P78545 1-371); settings: protein: recombinant; tags: N-terminal GST; dsDNA, one strand shown
# T5 sequence: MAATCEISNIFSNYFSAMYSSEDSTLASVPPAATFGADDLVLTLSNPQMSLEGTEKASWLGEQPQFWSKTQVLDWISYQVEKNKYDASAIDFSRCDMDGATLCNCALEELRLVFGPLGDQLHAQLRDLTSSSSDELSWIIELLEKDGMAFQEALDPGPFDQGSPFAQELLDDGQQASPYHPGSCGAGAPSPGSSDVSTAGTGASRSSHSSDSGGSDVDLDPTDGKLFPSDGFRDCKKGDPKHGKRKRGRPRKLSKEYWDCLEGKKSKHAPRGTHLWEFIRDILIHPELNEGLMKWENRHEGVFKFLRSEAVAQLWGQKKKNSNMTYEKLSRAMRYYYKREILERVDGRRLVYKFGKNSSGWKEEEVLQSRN
# How it was run: as §1
# CRX = CRX (Homo sapiens, UniProt O43186 1-299); settings: protein: recombinant; tags: N-terminal GST; dsDNA, one strand shown
# How it was run: as §1
# ETV1 = ETV1 (Homo sapiens, UniProt P50549 1-477); settings: protein: recombinant; tags: N-terminal GST; dsDNA, one strand shown
# How it was run: as §1
# ERF = target: T6, ERF (Homo sapiens, UniProt P50548 1-548); settings: protein: recombinant; tags: N-terminal GST; dsDNA, one strand shown
# T6 sequence: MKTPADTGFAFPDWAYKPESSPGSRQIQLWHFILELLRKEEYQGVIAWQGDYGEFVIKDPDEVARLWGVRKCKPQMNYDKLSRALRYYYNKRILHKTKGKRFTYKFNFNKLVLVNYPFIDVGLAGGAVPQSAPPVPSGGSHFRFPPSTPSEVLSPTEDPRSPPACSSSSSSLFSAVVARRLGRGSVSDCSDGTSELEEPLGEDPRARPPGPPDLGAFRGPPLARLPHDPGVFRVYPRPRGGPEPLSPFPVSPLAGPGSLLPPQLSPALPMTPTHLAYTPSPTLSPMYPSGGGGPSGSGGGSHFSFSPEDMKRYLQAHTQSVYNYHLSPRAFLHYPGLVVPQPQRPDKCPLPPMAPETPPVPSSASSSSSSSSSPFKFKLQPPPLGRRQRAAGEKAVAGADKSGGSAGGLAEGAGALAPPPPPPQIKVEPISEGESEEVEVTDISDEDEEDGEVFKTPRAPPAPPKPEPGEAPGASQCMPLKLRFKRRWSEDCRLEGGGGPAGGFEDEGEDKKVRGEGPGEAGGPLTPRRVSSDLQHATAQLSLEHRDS
# How it was run: as §1
# ETV3L = target: T7, ETV3L (Homo sapiens, UniProt Q6ZN32 1-361); settings: protein: recombinant; tags: N-terminal GST; dsDNA, one strand shown
# T7 sequence: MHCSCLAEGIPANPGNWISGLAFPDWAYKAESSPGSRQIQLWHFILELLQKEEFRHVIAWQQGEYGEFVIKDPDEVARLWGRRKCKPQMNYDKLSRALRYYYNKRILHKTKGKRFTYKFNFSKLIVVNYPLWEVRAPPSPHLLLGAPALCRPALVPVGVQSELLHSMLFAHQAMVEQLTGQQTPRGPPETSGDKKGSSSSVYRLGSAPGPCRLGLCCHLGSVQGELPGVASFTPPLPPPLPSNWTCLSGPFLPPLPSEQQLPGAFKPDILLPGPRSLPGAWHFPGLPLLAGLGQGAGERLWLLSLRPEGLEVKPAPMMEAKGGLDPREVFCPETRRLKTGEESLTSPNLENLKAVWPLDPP
# How it was run: as §1
# ETS2 = target: T8, ETS2 (Homo sapiens, UniProt P15036 1-469); settings: protein: recombinant; tags: N-terminal GST; dsDNA, one strand shown
# T8 sequence: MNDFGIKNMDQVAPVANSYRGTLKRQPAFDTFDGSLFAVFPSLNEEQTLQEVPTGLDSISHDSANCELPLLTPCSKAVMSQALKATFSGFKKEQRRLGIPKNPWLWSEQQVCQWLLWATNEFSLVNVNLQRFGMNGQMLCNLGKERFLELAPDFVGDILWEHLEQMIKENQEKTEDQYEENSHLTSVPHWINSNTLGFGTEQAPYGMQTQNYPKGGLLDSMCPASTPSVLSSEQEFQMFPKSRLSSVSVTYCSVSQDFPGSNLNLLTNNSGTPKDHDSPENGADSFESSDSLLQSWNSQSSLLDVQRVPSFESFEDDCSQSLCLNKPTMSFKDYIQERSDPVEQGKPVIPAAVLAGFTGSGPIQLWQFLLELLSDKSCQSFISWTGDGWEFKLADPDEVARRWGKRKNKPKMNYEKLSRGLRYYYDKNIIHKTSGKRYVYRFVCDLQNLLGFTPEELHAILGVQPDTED
# How it was run: as §1
# SPDEF = target: T9, SPDEF (Homo sapiens, UniProt O95238 1-335); settings: protein: recombinant; tags: N-terminal GST; dsDNA, one strand shown
# T9 sequence: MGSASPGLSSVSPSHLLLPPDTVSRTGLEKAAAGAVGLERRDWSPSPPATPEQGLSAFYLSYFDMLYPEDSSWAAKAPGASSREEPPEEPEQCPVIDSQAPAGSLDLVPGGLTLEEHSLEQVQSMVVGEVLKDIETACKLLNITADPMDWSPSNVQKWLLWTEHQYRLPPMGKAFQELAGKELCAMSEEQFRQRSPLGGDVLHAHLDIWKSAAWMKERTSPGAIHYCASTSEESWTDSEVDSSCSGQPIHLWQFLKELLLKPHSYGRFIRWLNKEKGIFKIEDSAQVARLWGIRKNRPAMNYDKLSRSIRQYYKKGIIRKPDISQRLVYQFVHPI
# How it was run: as §1
# ETV7 = target: T10, ETV7 (Homo sapiens, UniProt Q9Y603 1-341); settings: protein: recombinant; tags: N-terminal GST; dsDNA, one strand shown
# T10 sequence: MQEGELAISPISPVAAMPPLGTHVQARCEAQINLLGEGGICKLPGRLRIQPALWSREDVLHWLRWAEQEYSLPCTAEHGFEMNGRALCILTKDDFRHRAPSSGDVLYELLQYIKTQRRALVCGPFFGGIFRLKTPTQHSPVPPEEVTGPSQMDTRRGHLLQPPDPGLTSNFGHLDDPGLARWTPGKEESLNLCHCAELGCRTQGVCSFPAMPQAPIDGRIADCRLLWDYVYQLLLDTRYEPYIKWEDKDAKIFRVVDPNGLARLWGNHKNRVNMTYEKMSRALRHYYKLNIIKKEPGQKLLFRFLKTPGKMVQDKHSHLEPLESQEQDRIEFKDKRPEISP
# How it was run: as §1
# ELF5 = target: T11, ELF5 (Homo sapiens, UniProt Q9UKW6-2 1-255); settings: protein: recombinant; tags: N-terminal GST; dsDNA, one strand shown
# T11 sequence: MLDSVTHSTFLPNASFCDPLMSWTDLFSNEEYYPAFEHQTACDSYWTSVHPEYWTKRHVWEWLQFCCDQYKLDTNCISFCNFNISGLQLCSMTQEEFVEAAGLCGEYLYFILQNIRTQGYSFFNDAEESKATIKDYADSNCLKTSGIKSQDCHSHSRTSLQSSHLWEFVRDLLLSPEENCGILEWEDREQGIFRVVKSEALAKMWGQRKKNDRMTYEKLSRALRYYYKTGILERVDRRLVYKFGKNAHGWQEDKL
# How it was run: as §1
# ETV3 = target: T12, ETV3 (Homo sapiens, UniProt P41162-2 1-143); settings: protein: recombinant; tags: N-terminal GST; dsDNA, one strand shown
# T12 sequence: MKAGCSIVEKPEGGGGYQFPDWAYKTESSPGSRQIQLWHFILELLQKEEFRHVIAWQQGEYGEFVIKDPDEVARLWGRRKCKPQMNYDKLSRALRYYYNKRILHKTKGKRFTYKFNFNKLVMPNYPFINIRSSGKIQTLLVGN
# How it was run: as §1
# ETV6 = ETV6 (Homo sapiens, UniProt P41212 1-452); settings: protein: recombinant; tags: N-terminal GST; dsDNA, one strand shown
# How it was run: as §1
# HSF1, sequence (Q00613 whole entry): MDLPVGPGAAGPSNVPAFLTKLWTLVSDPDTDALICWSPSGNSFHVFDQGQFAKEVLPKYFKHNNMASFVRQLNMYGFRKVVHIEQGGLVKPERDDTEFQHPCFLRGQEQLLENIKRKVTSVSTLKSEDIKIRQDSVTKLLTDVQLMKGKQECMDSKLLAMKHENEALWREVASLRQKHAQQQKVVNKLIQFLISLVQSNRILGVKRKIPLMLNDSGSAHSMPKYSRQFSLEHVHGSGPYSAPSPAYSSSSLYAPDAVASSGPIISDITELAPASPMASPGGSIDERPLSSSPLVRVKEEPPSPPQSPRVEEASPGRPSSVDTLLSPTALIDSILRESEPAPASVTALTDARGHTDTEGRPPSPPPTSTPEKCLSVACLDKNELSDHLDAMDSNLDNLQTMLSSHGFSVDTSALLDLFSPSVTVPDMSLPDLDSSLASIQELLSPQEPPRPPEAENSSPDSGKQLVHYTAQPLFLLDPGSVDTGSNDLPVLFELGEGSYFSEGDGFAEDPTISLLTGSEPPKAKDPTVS
# ETV1, sequence (P50549 whole entry): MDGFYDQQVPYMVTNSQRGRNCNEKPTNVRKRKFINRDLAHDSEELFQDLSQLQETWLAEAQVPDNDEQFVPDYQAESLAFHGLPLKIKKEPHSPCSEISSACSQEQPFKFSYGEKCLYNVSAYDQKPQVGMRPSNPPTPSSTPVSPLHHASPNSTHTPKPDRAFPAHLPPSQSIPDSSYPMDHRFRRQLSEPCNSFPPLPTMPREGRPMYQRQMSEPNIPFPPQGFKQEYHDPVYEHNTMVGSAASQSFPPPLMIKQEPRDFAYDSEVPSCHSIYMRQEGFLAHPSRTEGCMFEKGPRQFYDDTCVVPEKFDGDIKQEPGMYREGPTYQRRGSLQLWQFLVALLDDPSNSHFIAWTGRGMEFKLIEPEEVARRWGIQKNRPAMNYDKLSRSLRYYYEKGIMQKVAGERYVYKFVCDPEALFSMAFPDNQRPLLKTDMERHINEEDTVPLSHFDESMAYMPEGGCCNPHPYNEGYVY
# ETV5, sequence (P41161 whole entry): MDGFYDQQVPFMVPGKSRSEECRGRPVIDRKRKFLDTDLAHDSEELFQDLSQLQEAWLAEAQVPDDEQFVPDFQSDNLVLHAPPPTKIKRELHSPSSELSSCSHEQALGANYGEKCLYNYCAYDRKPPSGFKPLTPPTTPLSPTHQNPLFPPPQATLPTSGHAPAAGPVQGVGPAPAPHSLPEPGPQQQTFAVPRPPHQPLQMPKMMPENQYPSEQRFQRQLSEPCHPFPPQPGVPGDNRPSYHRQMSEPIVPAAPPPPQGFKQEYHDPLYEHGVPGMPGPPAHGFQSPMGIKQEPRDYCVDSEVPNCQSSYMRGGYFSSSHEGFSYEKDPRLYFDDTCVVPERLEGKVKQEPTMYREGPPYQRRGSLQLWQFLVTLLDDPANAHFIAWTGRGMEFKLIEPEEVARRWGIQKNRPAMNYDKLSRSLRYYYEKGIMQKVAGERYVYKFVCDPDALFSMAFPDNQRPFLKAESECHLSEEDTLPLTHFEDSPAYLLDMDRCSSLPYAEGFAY
# CRX, sequence (O43186 whole entry): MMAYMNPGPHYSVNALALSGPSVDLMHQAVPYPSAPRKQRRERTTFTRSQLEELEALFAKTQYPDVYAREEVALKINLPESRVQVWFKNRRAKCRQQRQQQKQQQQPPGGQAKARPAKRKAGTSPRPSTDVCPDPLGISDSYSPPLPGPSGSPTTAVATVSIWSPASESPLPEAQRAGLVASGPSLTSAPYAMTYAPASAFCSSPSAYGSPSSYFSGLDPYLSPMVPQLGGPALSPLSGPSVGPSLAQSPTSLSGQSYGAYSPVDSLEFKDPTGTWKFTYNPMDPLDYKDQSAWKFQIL
# ETV6, sequence (P41212 whole entry): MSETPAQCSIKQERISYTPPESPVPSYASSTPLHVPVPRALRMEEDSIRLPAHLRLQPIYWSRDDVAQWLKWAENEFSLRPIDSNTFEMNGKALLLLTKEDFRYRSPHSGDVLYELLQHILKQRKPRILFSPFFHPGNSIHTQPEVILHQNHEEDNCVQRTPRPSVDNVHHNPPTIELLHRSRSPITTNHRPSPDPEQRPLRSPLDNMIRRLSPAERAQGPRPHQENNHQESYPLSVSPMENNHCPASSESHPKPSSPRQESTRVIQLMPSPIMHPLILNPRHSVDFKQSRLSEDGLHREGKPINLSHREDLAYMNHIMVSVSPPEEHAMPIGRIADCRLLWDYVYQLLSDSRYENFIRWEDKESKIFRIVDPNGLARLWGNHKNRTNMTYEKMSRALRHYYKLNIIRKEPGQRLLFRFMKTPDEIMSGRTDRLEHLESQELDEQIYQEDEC
# ELF4, sequence (Q99607 whole entry): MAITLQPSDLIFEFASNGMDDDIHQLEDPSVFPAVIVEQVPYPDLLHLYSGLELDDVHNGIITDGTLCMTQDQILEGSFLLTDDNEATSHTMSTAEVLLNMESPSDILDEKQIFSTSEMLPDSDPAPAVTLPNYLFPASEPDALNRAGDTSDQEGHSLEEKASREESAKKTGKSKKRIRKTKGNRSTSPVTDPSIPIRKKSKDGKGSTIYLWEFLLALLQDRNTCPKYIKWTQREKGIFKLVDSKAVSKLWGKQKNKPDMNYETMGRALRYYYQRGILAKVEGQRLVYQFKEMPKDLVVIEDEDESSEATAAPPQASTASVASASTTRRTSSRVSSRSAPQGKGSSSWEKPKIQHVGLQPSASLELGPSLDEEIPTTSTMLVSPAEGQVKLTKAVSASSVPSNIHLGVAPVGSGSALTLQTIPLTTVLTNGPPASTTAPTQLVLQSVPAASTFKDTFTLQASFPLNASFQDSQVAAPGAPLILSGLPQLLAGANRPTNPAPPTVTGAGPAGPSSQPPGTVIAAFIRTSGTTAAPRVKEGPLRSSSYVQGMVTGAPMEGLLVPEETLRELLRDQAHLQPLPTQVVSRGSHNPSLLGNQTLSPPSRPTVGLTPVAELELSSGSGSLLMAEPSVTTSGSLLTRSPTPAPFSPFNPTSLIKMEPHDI
sequence,measurement,setting,value
TACGCG,binding signal,FEV,"1.11 fold enrichment (6-mer frequency, TF over GST control)"
same,binding signal,ETV5,"1.21 fold enrichment (6-mer frequency, TF over GST control)"
same,binding signal,HSF1,"1.17 fold enrichment (6-mer frequency, TF over GST control)"
same,binding signal,SPIC,"1.12 fold enrichment (6-mer frequency, TF over GST control)"
same,binding signal,ELF4,"1.12 fold enrichment (6-mer frequency, TF over GST control)"
same,binding signal,ELK4,"1.25 fold enrichment (6-mer frequency, TF over GST control)"
same,binding signal,ETV2,"1.21 fold enrichment (6-mer frequency, TF over GST control)"
same,binding signal,ELF3,"1.19 fold enrichment (6-mer frequency, TF over GST control)"
same,binding signal,CRX,"1.24 fold enrichment (6-mer frequency, TF over GST control)"
same,binding signal,ETV1,"1.23 fold enrichment (6-mer frequency, TF over GST control)"
same,binding signal,ERF,"1.13 fold enrichment (6-mer frequency, TF over GST control)"
same,binding signal,ETV3L,"1.13 fold enrichment (6-mer frequency, TF over GST control)"
same,binding signal,ETS2,"1.14 fold enrichment (6-mer frequency, TF over GST control)"
same,binding signal,SPDEF,"1.23 fold enrichment (6-mer frequency, TF over GST control)"
same,binding signal,ETV7,"1.02 fold enrichment (6-mer frequency, TF over GST control)"
same,binding signal,ELF5,"1.09 fold enrichment (6-mer frequency, TF over GST control)"
same,binding signal,ETV3,"1.16 fold enrichment (6-mer frequency, TF over GST control)"
same,binding signal,ETV6,"1.15 fold enrichment (6-mer frequency, TF over GST control)"
